{
  "source": "PubChem BioAssay AID602428",
  "about": "(Sanford-Burnham Center for Chemical Genomics, 2012)",
  "note": "In all, about 2,500 compounds went through this assay and about 980 (39%) were called active.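 Rule for the calls: active = mean inhibition at 5 µM reaching about 45% (limit read from the data); inactive = the rest.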 The sample as a whole holds a higher share of actives than the screen did.",
  "data": [
    {"assay": "blockers of Gli reporter signaling – single concentration, luciferase luminescence, Sufu-KO-LIGHT cells, confirmation (AID 602428);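 note: plate controls were DMSO-treated cells for no effect and wells lacking cells for full effect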", "settings": "at 5 µM, hits give high values", "values": [
      {"smiles": "CCOc1cccc(=NC2CCCCC2)c2c(C)[nH]c(C)c12", "inhibition": "86.4% (active)"}
    ]}
  ]
}
